Only some compounds are listed: those with a hit (about 5.3% of all), similar ones and a draw of the others.
VACV mCherry inh: inhibitors of vaccinia virus infection (mCherry reporter signal). Vaccinia virus mCherry reporter infection, fluorescence. Potency, µM (highest dose often 36.5 µM), for inactives: at the highest dose activity change, negative = inhibition, most hits filed as inhibitors. hit rate 0.63% among 310,000; calls by dose curve; tested in A549 cells; further: nearly all actives have a fitted effect of over 35% in size
HCV inh: inhibitors of hepatitis C virus infection. Huh7.5.1 HCVcc-Cre infection, luciferase reporter, 44 h. Potency, µM (highest dose often 41.8 µM), for inactives: top-dose activity change, negative = inhibition, most hits filed as inhibitors. hit rate 3.4% among 340,000. AID 651820; active means well fitted inhibition curve with a large enough effect; inconclusive means small, poorly fitted or top-dose-only effect, or another doubt; inactive means no such curve, though single readings can be large or run the other way
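1,000 cells/well; 4 h culture; + compound; + HCVcc-Cre (~0.5 moi); 44 h; luciferase substrate, RT 15 min; read 15 sec.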
LASV entry inh: Lassa virus entry inhibition | Lassa virus pseudotype entry inhibition, cell reporter | Potency, µM (doses to about 37.9 µM), inactives show top-dose activity change, negative = inhibition, actives largely listed as inhibitors | hit rate 1.2% among 300,000; calls by dose curve; tested in HEK293 cells; further: nearly all actives have a fitted effect of over 50% in size
MARV entry inh: Marburg virus entry inhibition | Marburg virus pseudotyped entry inhibition, cell reporter | hit rate 1.8% among 300,000 | Potency, µM (top dose mostly 37.8 µM), for the others: top-dose activity change, negative = inhibition, most hits filed as inhibitors | AID 540276; calls by dose curve; tested in HEK293 cells
VACV Venus inh: vaccinia inhibition (Venus reporter) | AID 720580 | hit rate 0.46% among 330,000 | Vaccinia virus Venus reporter expression, fluorescence | Potency, µM (doses to about 36.5 µM), for inactives: at the top dose activity change, negative = inhibition, usual class: inhibitors; calls by dose curve; tested in A549 cells; further: nearly all actives have a fitted effect of over 30% in size
FMDV antiviral: antivirals against foot and mouth disease virus. FMDV antiviral cell-based qHTS. Potency, µM (doses to about 57.9 µM), inactives show at the top dose activity change, negative = inhibition, hits mostly inhibitors. hit rate 1.2% among 410,000; calls by dose curve; tested in HEK293T cells; further: read-out not given here; nearly all actives have a fitted effect of over 45% in size
* marks the source's active call; other numbers are inactive results; i = inactive; ? = inconclusive; . = no result shown; [ ] = another dose, or the depositor's remark. On the % scale 0 is the no-effect control and ±100 the full control effect; potency means the concentration at half of the fitted maximal effect.

SMILES	VACV mCherry inh	HCV inh	LASV entry inh	MARV entry inh	VACV Venus inh	FMDV antiviral
NCCCN1CCN(c2ccccc2)CC1	-12%	?	24%	-11%[46.1 µM]	-5%	-9%
CCOc1ccc(N(C)S(=O)(=O)c2ccc3c(c2)CCCN3C(C)=O)cc1	-8%	.	?	.	-2%	?
CCOc1cc(C=C2C(=O)NC(=O)NC2=O)ccc1OCC(=O)N1CCOCC1	-14%	8%	2%	-6%	-8%	-11%
Cc1ccc(C)c(N2CCN(C(=O)c3ccc(CSc4nc5ccncc5[nH]4)cc3)CC2)c1	-15%	?	?	?	-20%	18µM*
COc1ccc(NC(=S)Nc2nc(CC(=O)Nc3ccccc3OC)cs2)cc1	.	32µM*	?	?	.	22µM*
OCCN1CCN(c2nc(-c3ccccc3O)nc3ccccc23)CC1	?	22µM*	?	?	?	-17%
COCc1c(C(=O)N2CCN(C3CCCC3)CC2)cnn1-c1nccc(-c2cc(C)sc2C)n1	-12%	.	.	.	-10%	-1%
Nc1c(C(=O)c2ccccc2)sc2nsc(SCCN3CCCC3)c12	-52%	?	6.3µM*	?	?	-16%
CC1=C(C(=O)Nc2ccc3[nH]ncc3c2)C(c2ccc(F)cc2)NC(=O)N1 (stereo not given)	.	.	6%	.	.	.
COc1cc(NC(=O)c2cccs2)c(OC)cc1NC(=O)c1cccs1	-15%	-12%	-10%	?	-13%	-16%
CC(NC(=O)CN(Cc1ccccc1)S(=O)(=O)c1ccccc1)c1cccnc1 (stereo not given)	-12%	16%	-21%	-29%	-12%	-9%
S=Cc1ccc(/C=C/c2ccnc3ccccc23)cc1	-25%	.	.	.	-9%	.
COC(=O)c1cn([C@@H]2C[C@@H](C(=O)Nc3cccc(SC)c3)N(C3CCCC3)C2)nn1	-7%	.	.	.	-1%	-13%
O=C(c1cccc(S(=O)(=O)N2CCCCC2)c1)N1CCN(c2ccccc2)CC1	-3%	-11%	15%	-16%	-9%	-22%
CC(C)=CCCC(C)=CCON=C1C[C@@H](O)[C@@H](O)[C@@H]2[C@H]3C(=O)N(C[C@@H]4CCCO4)C(=O)[C@@H]3CC[C@@H]12	.	.	.	-5%[14.2 µM]	.	.
COc1ccc(CC(=O)Nc2nn(C)c3nc4c(C)cccc4cc23)cc1	i	?	-6%	?	4%	-8%
Fc1ccccc1C1c2[nH]c3ccccc3c2CCN1Cc1cccn1-c1ncccn1 (stereo not given)	?	-21%	?	3.2µM*	11%	13%
Cc1ccc(C(=O)Nc2nc(C)c(C(=O)Nc3ccc4c(c3)CCC4)s2)cc1	i	?	?	1.1µM*	-29%	32%
Cc1ccc(CCNS(=O)(=O)c2ccc3c(c2)C(C(C)C)C(=O)N3)cc1 (stereo not given)	-17%	.	-19%[46.1 µM]	.	-10%	-3%
CCCN(C(=O)Cn1nc(Cc2ccncc2)c2ccccc2c1=O)c1ccccc1C	-11%	.	?	?	-4%	2%
Cc1ccc(O)c(C(=O)C=Cc2ccccc2)c1	-3%	?	7%[46.1 µM]	?	-6%	35µM*
c1ccc(N2CCN(c3ncnc4scc(-c5cccs5)c34)CC2)cc1	.	11µM*	-27%	-15%	.	-9%
CN1CCN(C(=O)C23CC4CC(C2)CC(c2ccccc2)(C4)C3)CC1	-10%	10µM*	?	?	-4%	-29%
CCCOc1c(Br)cc(/C=N/O)cc1OC	.	-12%	-15%	10µM*	?	0%
COCCN(CC(=O)NC1CCCCC1)C(=O)/C=C/C(=O)c1ccc(OC)cc1O	1%	?	13µM*	11µM*	1%	3.2µM*
SMILES	VACV mCherry inh	HCV inh	LASV entry inh	MARV entry inh	VACV Venus inh	FMDV antiviral
Cc1cc(OCc2cc(C(=O)N3CCN(C)C(=O)[C@@H]3C)no2)cc(C)c1Cl	.	13µM*	.	.	.	?
Cc1ccc(-c2cn3c(=O)cc(C)[nH]c3n2)cc1	.	2%	15µM*	-10%	.	39%
CN(Cc1cnc2ccccn12)C1CCN(c2cccc(NC(=O)c3cccnc3)c2)CC1	-17%	.	.	.	-7%	-25%
CC(=O)OC[C@H]1O[C@H](CC=NO[C@H](C)CN2CCCCc3nc(C)c(C)cc32)C=C[C@@H]1OC(C)=O	.	.	.	-21%[14.2 µM]	.	.
CN(C)Cc1ccccc1OC(=O)N(C)C	.	-10%	1%	?	-12%	-20%
Cc1cc(Nc2cccc(C(F)(F)F)c2)nc2ccc(NC(=O)c3cccc(Cl)c3)cc12	-22%	.	-27%[46.1 µM]	.	-22%	?
CC1=Nc2cc(C(=O)NC3CCCCC3)ccc2Sc2ccc(Cl)cc21	-27%[7.34 µM]	.	4µM*	.	-23%[7.34 µM]	-20%
C[C@@H]1CN([C@@H](C)CO)S(=O)(=O)c2ccc(Br)cc2O[C@H]1CN(C)C(=O)c1ccccc1	-14%	.	.	.	-8%	-12%
O=Cc1c(NCCN2CCCC2)c2ccccc2[nH]c1=O	-18%	2%	?	4%	4%	2%
COc1cc(=O)n2c(c1C(=O)N(C)Cc1nonc1C)CCN(Cc1ccsc1)CC2	-17%	.	.	.	5%	4%
CCOC(=O)c1sc(NC(=O)c2cccc(S(=O)(=O)N3CCc4ccccc43)c2)c(C#N)c1C	.	10µM*	.	.	.	?
Cc1sc2ncnc(N3CCN(Cc4ccccc4)CC3)c2c1-c1ccccc1	-9%	?	?	3%[46.1 µM]	0%	28µM*
COCCCNC(=S)N1CCCN(c2nc3cc(C)c(C)cc3cc2C#N)CC1	-19%	22µM*	-20%[46.1 µM]	-8%[46.1 µM]	-21%	23%
COc1cc(OC)c(NC(=O)c2ccoc2C)cc1Cl	.	?	-7%	?	.	1%
CC(=O)c1cccc(-c2cnc3c(NC=O)cc(-c4ccc(F)cc4)cn23)c1	?	.	.	.	-23%	-26%
CC(C)CNC(=O)c1cn(C2CCN(Cc3nc4ccccc4s3)CC2)nn1	i	.	.	.	0%	-10%
CC1(C(=O)NCc2ccccc2)CN(S(C)(=O)=O)CC(=O)N1C1CC1 (stereo not given)	-15%	.	.	.	-9%	-11%
CC1=CC(C)(C)Nc2ccc(OC(=O)CN3C(=O)c4cccc5cccc(c45)C3=O)cc21	-5%	?	-3%	-20%	19%	?
N#Cc1c(-c2ccccc2)cc(C2CC2)nc1N	.	?	-5%	?	.	-21%
Cc1cccc(C)c1OCc1cc(C(=O)N2CCC(c3ccncc3)CC2)no1	-16%	7.9µM*	14%[46.1 µM]	?	-20%	-4%
Cc1cc(Cl)nc2nc(Cl)ccc12	25%	.	.	.	-9%	.
O=C1[C@H](Oc2ccccc2)[C@@H](c2ccccc2)N1c1ccncc1	-24%	?	.	.	?	16µM*
COc1ccc(Nc2cc(C(=O)NCCCN3CCN(c4ccc(OC)cc4)CC3)c3ccccc3n2)cc1	?	.	?	.	?	40µM*
COc1ccc2c(c1)CCc1cnc(-n3ncc(C(=O)NCCCN4CCOCC4)c3C)nc1-2	?	.	.	.	-21%	-4%
